Source: PubChem BioAssay
For some of these results: Potency and affinity values are given separately. Activity calls are given as the source filed them. Unless noted, the rule behind the calls is not given here.

What was measured:
[1] = human hepatoma cell viability loss – ATP luminescence, cytotoxicity control for P. falciparum antimalarial project, primary screen (AID 2303;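 active = inhibition above 50%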;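 note: 0% = DMSO wells and 100% = digitonin-killed cells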); conditions: HepG2 viability, 24-48 h, at 10 µM, stronger effect = higher value
[2] = target: L-lactate dehydrogenase (Plasmodium falciparum (isolate CDC / Honduras)) (UniProt Q27743); experiment: PfLDH activity inhibition – cell lysate, 3D7 strain, counter-screen for P. falciparum growth inhibition project (AID 2304);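 note: 0% = vehicle and 100% = reference inhibitor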; conditions: P. falciparum 3D7 crude extract, LDH APAD/NBT absorbance; at 2 µM; stronger effect = higher value
[3] = inhibition of 3D7 malaria parasite growth – strain 3D7 (AID 2306);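 note: 0% = DMSO wells and 100% = chloroquine plus artemisinin control wells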; conditions: P. falciparum 3D7 erythrocytic growth, LDH absorbance, 72 h; at 2 µM; stronger effect = higher value
[4] = target: Calcium-dependent protein kinase 1 (Plasmodium falciparum (isolate 3D7)) (UniProt P62344); experiment: PfCDPK1 kinase inhibitors, biochemical, TCAMS library (AID 1159585; cut-off not given, nearly all actives have IC50 up to about 0.98 µM;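 note: inhibitors leave more ATP so luminescence rises with inhibition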); conditions: recombinant PfCDPK1, Kinase-Glo ATP depletion luminescence
[5] = target: Plasmodium falciparum protein kinase 6 (PK6, PF3D7_1337100) (UniProt Q8IDW1); experiment: PfPK6 kinase inhibitors, biochemical, TCAMS library (AID 1159586); conditions: recombinant PfPK6, Kinase-Glo ATP depletion luminescence
[6] = target: Protein kinase 7 (PK7), Plasmodium falciparum 3D7 (PF3D7_0213400) (UniProt Q7YTF7); experiment: inhibition of Plasmodium PK7 catalytic activity – biochemical, TCAMS antimalarial set, Kinase-Glo luminescence (AID 1159587); conditions: recombinant PfPK7, Kinase-Glo ATP depletion luminescence
[7] = target: Calcium-dependent protein kinase 4 (Plasmodium falciparum (isolate 3D7)) (UniProt Q8IBS5); experiment: PfCDPK4 kinase inhibitors, biochemical, TCAMS library (AID 1159588; cut-off not given, nearly all actives have IC50 up to about 0.91 µM); conditions: recombinant PfCDPK4, Kinase-Glo ATP depletion luminescence
[8] = antimalarial activity against Dd2 strain (AID 2302;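 active = growth inhibition above 50% at the single 2 µM test dose, taken to imply half-maximal potency below 2 µM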;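 note: 0% = DMSO untreated growth and 100% = chloroquine plus artemisinin killed control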); conditions: P. falciparum Dd2 in RBCs, LDH growth readout, 72 h; at 2 µM; stronger effect = higher value

Calcium-dependent protein kinase 4 (Plasmodium falciparum (isolate 3D7)), sequence (Q8IBS5 whole entry, looked up): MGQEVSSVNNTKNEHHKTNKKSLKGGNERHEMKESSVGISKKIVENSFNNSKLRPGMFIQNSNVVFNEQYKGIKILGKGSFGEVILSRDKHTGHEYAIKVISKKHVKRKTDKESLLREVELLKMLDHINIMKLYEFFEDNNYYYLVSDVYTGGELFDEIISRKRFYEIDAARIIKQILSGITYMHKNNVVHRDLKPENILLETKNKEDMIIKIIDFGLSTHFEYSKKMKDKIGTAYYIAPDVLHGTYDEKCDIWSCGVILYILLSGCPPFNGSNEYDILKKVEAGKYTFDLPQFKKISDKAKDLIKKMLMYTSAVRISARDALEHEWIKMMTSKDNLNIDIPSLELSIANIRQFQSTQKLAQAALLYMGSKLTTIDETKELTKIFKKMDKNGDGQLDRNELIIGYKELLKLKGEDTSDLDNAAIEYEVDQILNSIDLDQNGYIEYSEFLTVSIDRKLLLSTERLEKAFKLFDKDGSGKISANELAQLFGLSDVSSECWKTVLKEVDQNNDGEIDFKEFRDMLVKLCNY
Calcium-dependent protein kinase 1 (Plasmodium falciparum (isolate 3D7)), sequence (P62344 whole entry, looked up): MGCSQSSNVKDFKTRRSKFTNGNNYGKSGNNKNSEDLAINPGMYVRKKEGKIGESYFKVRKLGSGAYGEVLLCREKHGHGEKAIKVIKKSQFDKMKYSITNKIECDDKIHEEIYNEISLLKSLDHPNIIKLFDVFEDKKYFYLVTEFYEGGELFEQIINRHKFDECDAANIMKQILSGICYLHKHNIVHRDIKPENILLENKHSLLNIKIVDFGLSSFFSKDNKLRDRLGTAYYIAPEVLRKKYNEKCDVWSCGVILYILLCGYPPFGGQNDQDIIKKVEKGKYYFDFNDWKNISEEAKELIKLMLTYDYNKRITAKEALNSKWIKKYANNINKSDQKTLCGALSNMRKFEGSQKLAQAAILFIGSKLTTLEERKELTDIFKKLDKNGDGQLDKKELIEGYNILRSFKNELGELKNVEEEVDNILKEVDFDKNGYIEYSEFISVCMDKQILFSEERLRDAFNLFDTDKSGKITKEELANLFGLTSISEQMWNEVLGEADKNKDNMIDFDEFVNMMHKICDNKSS
Protein kinase 7 (PK7), Plasmodium falciparum 3D7 (PF3D7_0213400), sequence (Q7YTF7 1-343): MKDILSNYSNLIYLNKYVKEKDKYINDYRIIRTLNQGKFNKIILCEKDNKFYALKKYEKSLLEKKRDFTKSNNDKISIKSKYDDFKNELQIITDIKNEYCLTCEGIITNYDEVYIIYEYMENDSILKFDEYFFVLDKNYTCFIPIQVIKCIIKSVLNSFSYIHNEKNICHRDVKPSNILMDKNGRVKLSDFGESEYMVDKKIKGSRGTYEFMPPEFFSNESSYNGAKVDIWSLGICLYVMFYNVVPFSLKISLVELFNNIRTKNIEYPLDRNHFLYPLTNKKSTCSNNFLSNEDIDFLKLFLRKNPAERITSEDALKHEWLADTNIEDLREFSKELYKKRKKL
L-lactate dehydrogenase (Plasmodium falciparum (isolate CDC / Honduras)), sequence (Q27743 whole entry, looked up): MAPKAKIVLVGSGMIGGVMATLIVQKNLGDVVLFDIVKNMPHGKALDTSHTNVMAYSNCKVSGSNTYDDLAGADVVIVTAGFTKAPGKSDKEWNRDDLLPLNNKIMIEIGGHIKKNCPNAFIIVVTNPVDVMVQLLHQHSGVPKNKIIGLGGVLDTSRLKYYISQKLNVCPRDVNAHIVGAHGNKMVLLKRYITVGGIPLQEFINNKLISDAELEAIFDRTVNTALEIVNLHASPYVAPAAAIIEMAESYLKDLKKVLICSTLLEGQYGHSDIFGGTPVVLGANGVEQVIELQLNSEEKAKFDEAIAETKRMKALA
Plasmodium falciparum protein kinase 6 (PK6, PF3D7_1337100), sequence (Q8IDW1 1-305): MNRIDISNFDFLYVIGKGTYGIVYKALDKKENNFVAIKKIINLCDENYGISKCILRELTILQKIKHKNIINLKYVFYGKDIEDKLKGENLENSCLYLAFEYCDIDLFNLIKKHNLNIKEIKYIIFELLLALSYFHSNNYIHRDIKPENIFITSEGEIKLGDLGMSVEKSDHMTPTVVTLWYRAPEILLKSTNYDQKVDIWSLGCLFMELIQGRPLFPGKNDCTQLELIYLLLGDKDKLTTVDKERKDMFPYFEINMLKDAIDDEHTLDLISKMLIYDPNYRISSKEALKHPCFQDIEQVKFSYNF

CCCN1CCN(CCNc2c3ccccc3nc3ccccc23)CC1
inactive: inhibition [1] 13% | inhibition [2] 3% | outcome [4] | outcome [5] | outcome [6] | outcome [7]
active: growth inhibition [3] 88%

Oc1ccc(CNCC2CCN(CC3CCCCC3)CC2)cc1
inactive: inhibition [1] 9% | inhibition [2] -1% | outcome [4] | outcome [5] | outcome [6] | outcome [7]
active: growth inhibition [3] 82%

COc1cc(Cc2cnc3nc(N)nc(N)c3c2C)cc(OC)c1OC
active: growth inhibition [8] 98% | growth inhibition [3] 95%
inactive: inhibition [2] 1% | outcome [4] | outcome [5] | outcome [6] | outcome [7]

Cc1ccc(-n2c(C)cc(C(=O)CN3C(=O)NC(Cc4ccccc4)C3=O)c2C)cc1 (configuration not stated)
active: growth inhibition [3] 82%
inactive: inhibition [1] -11% | inhibition [2] 3% | outcome [4] | outcome [5] | outcome [6] | outcome [7]

CC1CN=C(c2ccc(NC(=O)Nc3ccc(C4=NCC(C)N4)cc3)cc2)N1 (configuration not stated)
inactive: inhibition [2] 0% | outcome [4] | outcome [5] | outcome [6] | outcome [7]
active: growth inhibition [8] 67% | growth inhibition [3] 85%

CCCCCCCc1c(C)[nH]c2ccc(F)cc2c1=O
inactive: inhibition [2] -5% | outcome [4] | outcome [5] | outcome [6] | outcome [7]
active: growth inhibition [8] 96% | growth inhibition [3] 98%

O=C(Nc1ccc(OC2CCN(CC3CC3)CC2)c(Cl)c1)c1ccc2ncccc2c1
active: growth inhibition [3] 84%
inactive: inhibition [1] 19% | inhibition [2] -2% | outcome [4] | outcome [5] | outcome [6] | outcome [7]

Cc1nc(Cl)c2c(-c3ccccc3)csc2n1
active: growth inhibition [3] 84%
inactive: inhibition [1] -11% | inhibition [2] 1% | outcome [4] | outcome [5] | outcome [6] | outcome [7]

Cc1nc2nc(N)nc(N)c2c(C)c1Cc1ccc([N+](=O)[O-])cc1
active: growth inhibition [3] 98%
inactive: growth inhibition [8] 11% | inhibition [2] -1% | outcome [4] | outcome [5] | outcome [6] | outcome [7]

Cc1cccc(-c2c(C)nc(N)nc2N)c1
active: growth inhibition [3] 88%
inactive: growth inhibition [8] -9% | inhibition [2] -6% | outcome [4] | outcome [5] | outcome [6] | outcome [7]

COc1ccc(CNC(=O)Nc2cccc(-c3csc(N=C(N)N)n3)c2)cc1
active: growth inhibition [3] 80%
inactive: inhibition [1] 8% | inhibition [2] 1% | outcome [4] | outcome [5] | outcome [6] | outcome [7]

CC(C)(C)OC(=O)N[C@@H](CS(=O)(=O)CCN=C(N)COCc1ccccc1)C(=O)OC(C)(C)C
active: growth inhibition [8] 76% | growth inhibition [3] 88%
inactive: inhibition [2] 4% | outcome [4] | outcome [5] | outcome [6] | outcome [7]

O=C(O)CCSc1ncnc2nc[nH]c12
inactive: inhibition [1] 7% | inhibition [2] 6% | outcome [4] | outcome [5] | outcome [6] | outcome [7]
active: growth inhibition [3] 103%

CCOc1cc2ncnc(Nc3ccc(OCc4ccccc4OC)c(OC)c3)c2cc1OCC
inactive: inhibition [2] -5% | outcome [4] | outcome [5] | outcome [6] | outcome [7]
active: growth inhibition [8] 52% | growth inhibition [3] 97%

Nc1nc(N)c2cc(Cc3ccc([N+](=O)[O-])cc3)cnc2n1
inactive: growth inhibition [8] -3% | inhibition [2] -2% | outcome [4] | outcome [5] | outcome [6] | outcome [7]
active: growth inhibition [3] 91%

CC(C)(C)c1ccc(-c2nc3c(ccc4nc(N)nc(N)c43)[nH]2)cc1
active: growth inhibition [8] 101% | growth inhibition [3] 100%
inactive: inhibition [2] 1% | outcome [4] | outcome [5] | outcome [6] | outcome [7]

CC(C)C(=O)NC(NC(=S)Nc1ccc(Br)cc1)C(Cl)(Cl)Cl (configuration not stated)
inactive: inhibition [1] -5% | inhibition [2] 3% | outcome [4] | outcome [5] | outcome [6] | outcome [7]
active: growth inhibition [3] 93%

COc1cccc(-c2nc(Nc3ccncc3)c3ncn(C)c3n2)c1
inactive: inhibition [1] 14% | inhibition [2] -1% | outcome [4] | outcome [5] | outcome [6] | outcome [7]
active: growth inhibition [3] 94%

Cc1ccccc1OCCCc1c(C)nc(N)nc1N
active: growth inhibition [3] 97%
inactive: growth inhibition [8] 1% | inhibition [2] -3% | outcome [4] | outcome [5] | outcome [6] | outcome [7]

Cc1nn(-c2ccccc2)nc1C(=O)N(Cc1ccc(-c2ccc(CNCCc3ccc(S(C)(=O)=O)cc3)cn2)cc1)C1CC1
active: growth inhibition [3] 84%
inactive: inhibition [1] 9% | inhibition [2] -2% | outcome [4] | outcome [5] | outcome [6] | outcome [7]

COc1cc(CCNCC(O)c2ccc([N+](=O)[O-])c(OCc3ccccc3)c2)cc(OC)c1OC (configuration not stated)
active: growth inhibition [3] 98%
inactive: inhibition [1] 11% | inhibition [2] -3% | outcome [4] | outcome [5] | outcome [6] | outcome [7]

Cc1cc(=O)c(-c2ccc(Oc3ccc(OC(F)(F)F)cc3)cc2)c(C)[nH]1
inactive: inhibition [2] 0% | outcome [4] | outcome [5] | outcome [6] | outcome [7]
active: growth inhibition [8] 61% | growth inhibition [3] 93%

CCOc1cc(Cc2cnc(N)nc2N)cc(Br)c1OC
inactive: growth inhibition [8] 3% | inhibition [2] 5% | outcome [4] | outcome [5] | outcome [6] | outcome [7]
active: growth inhibition [3] 83%

CCNC(=O)CCc1cccc(Br)c1
active: growth inhibition [8] 54% | growth inhibition [3] 89%
inactive: inhibition [2] 6% | outcome [4] | outcome [5] | outcome [6] | outcome [7]

CCOc1cc2ncnc(Nc3ccc(OCc4c(Cl)cccc4Cl)c(OC)c3)c2cc1OCC
active: growth inhibition [3] 89%
inactive: growth inhibition [8] 12% | inhibition [2] 5% | outcome [4] | outcome [5] | outcome [6] | outcome [7]

CCCc1cc(Cc2cnc(N)nc2N)cc2c1OC(C)(C)C2
inactive: growth inhibition [8] 3% | inhibition [2] -1% | outcome [4] | outcome [5] | outcome [6] | outcome [7]
active: growth inhibition [3] 89%

CCC1=C(C[C@H]2NCCc3cc(OC)c(OC)cc32)C[C@H]2c3cc(OC)c(OC)cc3CCN2C1
active: growth inhibition [8] 100% | growth inhibition [3] 102%
inactive: inhibition [2] -2% | outcome [4] | outcome [5] | outcome [6] | outcome [7]

O=C(O)CCc1ccc(-c2c[nH]c3ncc(-c4ccc5ncccc5c4)cc23)cc1
active: growth inhibition [3] 88%
inactive: inhibition [1] 30% | inhibition [2] -3% | outcome [4] | outcome [5] | outcome [6] | outcome [7]

COc1ccc(Cl)cc1N1CCN(CCCNC(=O)c2ccc(-c3nc4c(C)cccc4[nH]3)s2)CC1
inactive: inhibition [1] -2% | inhibition [2] 5% | outcome [4] | outcome [5] | outcome [6] | outcome [7]
active: growth inhibition [3] 98%

CCn1c(-c2nonc2N)nc2c(-c3cccc(NC(=O)NCc4ccccc4)c3)ncc(OCCCN)c21
inactive: inhibition [1] 5% | inhibition [2] -7% | outcome [4] | outcome [5] | outcome [6] | outcome [7]
active: growth inhibition [3] 99%

CC(C)CNc1nc(N)nc2ccc3c(ccn3CC(C)C)c12
inactive: inhibition [2] -7% | outcome [4] | outcome [5] | outcome [6] | outcome [7]
active: growth inhibition [8] 51% | growth inhibition [3] 99%

COc1ccc(CCN2CC[C@H](CNc3nc(-c4ccccc4)nc4ccccc34)C2)cc1S(N)(=O)=O
active: inhibition [1] 54% | growth inhibition [3] 85%
inactive: inhibition [2] -4% | outcome [4] | outcome [5] | outcome [6] | outcome [7]

COc1cc(OC)cc(C(=O)Nc2nc(-c3ccc(NC(=O)c4ccccc4)cc3)cs2)c1
inactive: inhibition [1] 16% | inhibition [2] -1% | outcome [4] | outcome [5] | outcome [6] | outcome [7]
active: growth inhibition [3] 88%

CC(=O)Nc1cccc(Nc2c3ccccc3nc3ccccc23)c1
active: growth inhibition [3] 82%
inactive: inhibition [1] 31% | inhibition [2] 5% | outcome [4] | outcome [5] | outcome [6] | outcome [7]

CNC(=O)c1ccc(/C=C/C(=O)N2CCc3ccc(-c4ccccc4)cc3C2c2cccc(C(F)(F)F)c2)cc1 (configuration not stated)
inactive: inhibition [1] 9% | inhibition [2] 5% | outcome [4] | outcome [5] | outcome [6] | outcome [7]
active: growth inhibition [3] 91%

Cc1cc2c(cc1C(F)(F)F)N(C(=O)Nc1ccc(C(=O)NCCN3CCCC3)cc1)CC2
active: growth inhibition [3] 100%
inactive: inhibition [1] 10% | inhibition [2] 3% | outcome [4] | outcome [5] | outcome [6] | outcome [7]

CC(C)Cc1csc(NC(=O)C=Cc2ccco2)c1C(=O)O
inactive: inhibition [1] 4% | inhibition [2] -2% | outcome [4] | outcome [5] | outcome [6] | outcome [7]
active: growth inhibition [3] 82%

CN(C)Cc1cccc(-c2ccc(NC(=O)c3ccc4c(=O)n(Cc5cnn(C)c5)cnc4c3)cc2)c1
inactive: inhibition [1] 12% | inhibition [2] 2% | outcome [4] | outcome [5] | outcome [6] | outcome [7]
active: growth inhibition [3] 80%

O=C(NNC(=O)c1ccc(CN2CCC(c3nc4ccccc4[nH]3)CC2)cc1)Nc1ccc(Oc2ccccc2)cc1
active: growth inhibition [3] 86%
inactive: inhibition [1] -2% | inhibition [2] 0% | outcome [4] | outcome [5] | outcome [6] | outcome [7]

S=C(Nc1ccc(Cl)cc1)Nc1ccc(Nc2ccccc2)cc1
active: growth inhibition [3] 84%
inactive: inhibition [1] 14% | inhibition [2] -4% | outcome [4] | outcome [5] | outcome [6] | outcome [7]

O=C(Nc1ccc(C(F)(F)F)cc1)c1cc(Cl)cc2[nH]c(C(F)(F)F)nc12
active: inhibition [1] 86% | growth inhibition [3] 102%
inactive: inhibition [2] -1% | outcome [4] | outcome [5] | outcome [6] | outcome [7]

COc1cccc(-c2cc3c(NCc4ccncc4)nccc3s2)c1
inactive: inhibition [1] 0% | inhibition [2] -2% | outcome [4] | outcome [5] | outcome [6] | outcome [7]
active: growth inhibition [3] 87%

CCc1cc(-c2n[nH]c(C(F)(F)F)c2-c2ccccc2)c(O)cc1OC
active: growth inhibition [3] 84%
inactive: inhibition [1] 9% | inhibition [2] 1% | outcome [4] | outcome [5] | outcome [6] | outcome [7]

COc1ccc2c(c1)C(C)(CCCN(C)C)C(=O)N2C (configuration not stated)
active: growth inhibition [3] 93%
inactive: inhibition [1] 8% | inhibition [2] -3% | outcome [4] | outcome [5] | outcome [6] | outcome [7]

Cc1csc2nc(C(C)c3ccc(NC(=O)c4cccs4)cc3)oc(=O)c12 (configuration not stated)
active: growth inhibition [3] 90%
inactive: inhibition [1] -5% | inhibition [2] -3% | outcome [4] | outcome [5] | outcome [6] | outcome [7]

C=CC(C)C1OC(=O)c2cc(OC)cc(OC)c21 (configuration not stated)
active: inhibition [1] 100% | growth inhibition [3] 100%
inactive: inhibition [2] -4% | outcome [4] | outcome [5] | outcome [6] | outcome [7]
